A short description of assay [1]: qHTS assay to identify small molecule HDAC inhibitors (AID 1259364). Also: top concentration of the series differs between compounds; nearly all actives have a fitted effect of over 45% in size. In short, it runs like this: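 Luminescence read after 30 min room-temperature HDAC-Glo incubation measures cellular class I/II HDAC activity. Compounds were applied for 2 hr at 37 C to HCT-116 wild-type cells seeded the day before.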
A short description of assay [2]: qHTS assay to identify small molecule HDAC inhibitors - cell viability counter screen (AID 1259365). Also: series mostly up to about 92 µM; nearly all actives have a fitted effect of over 50% in size. In short, it runs like this: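 Viability readout: CellTiter-Glo luminescence. Wild-type HCT-116 cells, 2hr compound treatment following overnight attachment at 37 C.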
Assay [3] can be described thus: qHTS assay to identify small molecule agonists of the sonic hedgehog signaling (Shh) pathway - cell viability counter screen (AID 1259366). Also: nearly all actives have a fitted effect of over 50% in size. In short, it runs like this:
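Viability measured fluorometrically (CellTiter-Fluor, 1hr, 37C) in 3T3 Gli1-Luc reporter cells after 23hr compound exposure within a 24hr incubation at 37C/5% CO2.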

Assay [4] can be described thus: qHTS assay to identify small molecule antagonists of the sonic hedgehog signaling (Shh) pathway - cell viability counter screen (AID 1259367). Also: nearly all actives have a fitted effect of over 55% in size. In short, it runs like this: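 Conditioned medium drove Shh signaling in 3T3 Gli1-Luc cells exposed to compounds at 37C and 5% CO2. Viability was determined from CellTiter-Fluor fluorescence, with reagent incubated 1 hr after 23 hr of treatment.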

The nature of assay [5]: qHTS assay to identify small molecule agonists of the sonic hedgehog signaling (Shh) pathway (AID 1259368; calls by dose curve;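 also: NIH/3T3-derived 3T3Gli1-Luc cells carrying a stable Gli1-driven firefly luciferase reporter; series mostly up to about 92 µM; nearly all actives have a fitted effect of over 15% in size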). In short, it runs like this:
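Luminescence was read after 30 min at room temperature with luciferase reagent. Before that, 3T3Gli1-Luc cells (NIH/3T3 clone, stable Gli1-Luc reporter; 2,000/well) were exposed to compounds for 24 hr at 37C, 5% CO2, compounds being added 4 hr post-plating.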

The target of assay [6] is Estrogen receptor beta (Homo sapiens) (UniProt Q92731). The experiment in a line: qHTS assay to identify small molecule agonists of the estrogen receptor beta (ER-beta) signaling pathway (AID 1259377; active = well fitted activation curve with a large enough effect in the signal ratio in the repeat runs, not every such curve was filed as active; the % refers to the signal ratio). In short, it runs like this:
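A UAS-controlled beta-lactamase reporter in ER-beta-UAS-bla HEK293T cells reports receptor activation. Compounds act for 16 hr at 37C in 2% charcoal-stripped serum, and a FRET substrate is read by fluorescence after 2 hours.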

Assay [7] shares this target. As to the kind of experiment: qHTS assay to identify small molecule antagonists of the estrogen receptor beta (ER-beta) signaling pathway (AID 1259378; active = well fitted inhibition curve with a large enough effect in the signal ratio in the repeat runs, not every such curve was filed as active; the % refers to the signal ratio). In short, it runs like this: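 ER-beta-UAS-bla HEK293T (GripTite) cells in 2% charcoal-stripped FBS medium were preincubated 6 hr at 37C, dosed with compound, then stimulated with 1 nM E2 (final) for 16 hr; beta-lactamase reporter read by B/G FRET fluorescence after 2 hr substrate loading.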

Assay [8] is described as follows: qHTS assay to identify small molecule agonists of the androgen receptor (AR) signaling pathway in the presence of an antagonist - cell viability counter screen (AID 1259379). Also: nearly all actives have a fitted effect of over 25% in size. Also: potency is read from the fitted curve at half-maximal effect. In short, it runs like this:
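Cytotoxicity counter-screen run in the same wells as the nilutamide-challenged (3.0 µM final) AR agonist assay in MDA-kb2 cells. Compounds tested at 15 concentrations for 16 h, 37 °C without CO2; CellTiter-Fluor fluorescence read.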

A short description of assay [9]: qHTS assay to identify small molecule agonists of the estrogen receptor beta (ER-beta) signaling pathway - cell viability counter screen (AID 1259380). Also: nearly all actives have a fitted effect of over 30% in size. In short, it runs like this: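 Cell viability counter screen: CellTiter-Glo luminescence (30 min, room temperature) measured in the same wells as the beta-lactamase readout, after 16 hr compound exposure at 37C of ER-beta-bla HEK293T cells in 2% charcoal-stripped FBS medium.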

Assay [10] in a line: qHTS assay to identify small molecule antagonists of the sonic hedgehog signaling (Shh) pathway (AID 1259369; calls by dose curve; also: nearly all actives have a fitted effect of over 45% in size). In short, it runs like this: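 Antagonist mode: compound added to 3T3 Gli1-Luc cells followed by conditioned-medium stimulation, 24 h at 37 C, 5% CO2. Inhibition taken as loss of Gli1-driven luciferase luminescence.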

Structures are written as SMILES. Unmarked numbers belong to inactive results. Inconclusive results are not listed. Activity calls are given as the source filed them. Unless noted, calls follow the shape of the dose curve; as a rule, active = well fitted curve in the direction sought with a large enough effect in the repeat runs; inconclusive = weak or mixed curves; inactive = no such curve, though single readings can be large; an effect the other way counts as inactive or inconclusive.

Sequence of Estrogen receptor beta (Homo sapiens) (Q92731 whole entry, looked up): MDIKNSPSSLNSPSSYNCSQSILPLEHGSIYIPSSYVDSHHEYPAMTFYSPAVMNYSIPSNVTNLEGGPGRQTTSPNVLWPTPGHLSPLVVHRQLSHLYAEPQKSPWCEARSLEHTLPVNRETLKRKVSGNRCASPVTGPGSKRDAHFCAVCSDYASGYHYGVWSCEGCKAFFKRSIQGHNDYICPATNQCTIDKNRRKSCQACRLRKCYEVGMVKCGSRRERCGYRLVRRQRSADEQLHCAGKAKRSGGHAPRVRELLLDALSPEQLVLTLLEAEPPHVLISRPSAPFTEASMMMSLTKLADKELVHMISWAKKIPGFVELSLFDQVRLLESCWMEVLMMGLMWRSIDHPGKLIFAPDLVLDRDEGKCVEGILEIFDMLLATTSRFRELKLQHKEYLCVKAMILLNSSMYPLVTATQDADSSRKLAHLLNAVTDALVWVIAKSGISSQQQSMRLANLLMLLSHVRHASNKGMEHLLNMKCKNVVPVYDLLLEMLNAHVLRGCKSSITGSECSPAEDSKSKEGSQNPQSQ

Turning to `COCC(=O)Nc1c(I)c(C(=O)NCC(O)CO)c(I)c(C(=O)N(C)CC(O)CO)c1I` (configuration not stated), the Potency entry in assay [1], in assay [3], in assay [4], in assay [6] and in assay [8] was “inactive” each time. In addition, the compound was classed as inactive in assay [2], in [5], in assay [7] and in assay [9].
For the compound `CCCCCCCC/C=C\CCCCCCCC(=O)OC[C@@H](O)[C@H]1OC[C@H](O)[C@H]1O`, the Potency result in assay [1], in assay [4], in assay [10], in assay [6] and in [8] was “inactive” throughout. Also, the compound was called inactive in [2], in [5], in assay [7] and in assay [9].
On to `Cc1cccc(NC(=S)N(C)C)c1`, for which the Potency entry in [1], in assay [3], in [4], in assay [10], in assay [6] and in assay [8] was “inactive” throughout. Further, the compound was classed as inactive in assay [2] and in assay [9].
Take `CC(C)CCO`: the Potency entry in [1], in assay [4], in [10] and in assay [6] was “inactive” in each case. The compound was classed as inactive in assay [2], in assay [5] and in [7].
Regarding `CCCOCCOCCOCCO`, the Potency entry in [1], in assay [3], in assay [4], in assay [6] and in [8] was “inactive” each time. For the same compound, the outcome in assay [2], in assay [5] and in assay [7] was inactive.
For the compound `O=P(O)(O)OCC(O)CO` (configuration not stated), the Potency entry in assay [1], in assay [4], in [10] and in assay [8] was “inactive” in each case. Also, the call in assay [2], in [5] and in [9] was inactive.
As to `Nc1ccc(S(=O)(=O)Nc2ccccn2)cc1`, the result in assay [2], in assay [5] and in assay [7] was inactive. The Potency entry in assay [3], in assay [4], in assay [10], in assay [6] and in [8] was “inactive” each time.
Regarding `CC(=O)/C=C/c1ccco1`, the Potency entry in [1], in assay [4], in assay [10] and in assay [8] was “inactive” throughout. Besides, the result in assay [2], in [5] and in [9] was inactive.
For the compound `CC1=NN(c2ccc(S(=O)(=O)O)cc2)C(=O)C1N=Nc1ccccc1` (configuration not stated), the Potency result in assay [1] and in assay [10] was “inactive” throughout. The compound was called inactive in [2], in assay [5] and in [9]. The Potency in assay [8] is 30.6 µM (active).
Regarding `COCCOCCOCCOC`, the Potency result in [1], in assay [4], in assay [10], in assay [6] and in [8] was “inactive” throughout. The compound was classed as inactive in [2], in [5], in assay [7] and in [9].
Take `Cc1nc2ccccc2c(=O)o1`: the result in [2], in assay [5], in [7] and in [9] was inactive. In addition, the Potency result in assay [3], in assay [4], in assay [10], in assay [6] and in [8] was “inactive” in each case.
Take `CCCCOC(=O)C(=O)OCCCC`: the Potency entry in assay [1], in assay [4], in assay [10] and in [8] was “inactive” in each case. For the same compound, the outcome in [2] and in [5] was inactive.
Take `NS(=O)(=O)c1cc2c(cc1Cl)NC(CC1CCCC1)NS2(=O)=O` (configuration not stated): the Potency result in assay [1], in assay [4], in assay [6] and in assay [8] was “inactive” throughout. The compound was called inactive in [2], in assay [5] and in assay [7].
Take `Cc1ccccc1N1CCN(CCc2nnc3n2CCCC3)CC1`: the Potency entry in assay [1], in [4] and in [6] was “inactive” each time. The outcome in assay [2], in assay [5], in assay [7] and in assay [9] was inactive.
`O=C(COCCOCCOCC(=O)Nc1c(I)cc(I)c(C(=O)O)c1I)Nc1c(I)cc(I)c(C(=O)O)c1I`: the Potency result in [1], in assay [4], in assay [10] and in [6] was “inactive” in each case. In addition, the outcome in assay [2], in [5], in assay [7] and in assay [9] was inactive.
In the case of `NS(=O)(=O)c1ccc(Cl)c(S(N)(=O)=O)c1`, the Potency entry in assay [1], in [4], in assay [10], in assay [6] and in [8] was “inactive” each time. The result in assay [2] and in [5] was inactive.
`CCN(CCC#N)c1ccccc1`: the call in assay [2], in assay [5] and in assay [7] was inactive. The Potency result in [3], in [4], in assay [10], in [6] and in assay [8] was “inactive” each time.
Regarding `CCc1nccnc1C`, the Potency result in assay [1], in assay [4], in assay [10] and in assay [6] was “inactive” throughout. For the same compound, the call in [2], in assay [5], in [7] and in assay [9] was inactive.
Turning to `CNCc1ccccc1`, the Potency result in assay [1], in assay [4] and in assay [10] was “inactive” throughout. Further, the call in assay [2], in [5] and in assay [9] was inactive.
`C=CC(C)(O)CC/C=C(\C)CC` (configuration not stated): the Potency entry in [1], in [4], in [6] and in assay [8] was “inactive” each time. Moreover, the result in assay [2], in assay [5], in assay [7] and in assay [9] was inactive.
Consider `CO/N=C(/C(=O)N[C@@H]1C(=O)N2C(C(=O)O)=C(Cn3nnc(C)n3)CS[C@H]12)c1csc(N)n1`, for which the Potency entry in assay [1], in assay [4], in assay [6] and in assay [8] was “inactive” each time. For the same compound, the result in assay [2], in assay [5] and in assay [9] was inactive.
In the case of `CCC(=O)OCCC(C)CCC=C(C)C` (configuration not stated), the Potency entry in [1], in assay [4] and in assay [8] was “inactive” in each case. The outcome in assay [2], in [5] and in assay [9] was inactive.
Consider `CCC(C)N` (configuration not stated), for which the compound was classed as inactive in assay [2], in assay [5] and in [7]. Also, the Potency result in assay [3], in assay [4], in [10], in assay [6] and in assay [8] was “inactive” throughout.
For `Cc1cccc(C(=O)O)c1[N+](=O)[O-]`, the compound was called inactive in assay [2], in [5], in assay [7] and in assay [9]. In addition, the Potency entry in assay [3], in [4], in assay [10], in [6] and in assay [8] was “inactive” in each case.
Turning to `C=CCOC(=O)c1ccc(C(=O)OCC=C)c(C(=O)OCC=C)c1`, the Potency entry in assay [1], in assay [4], in [10], in assay [6] and in assay [8] was “inactive” each time. In addition, the compound was called inactive in [2], in [5] and in assay [9].
On to `Nc1ccc(C(=O)OCC(O)CO)cc1` (configuration not stated), for which the Potency result in assay [1], in [4], in assay [10] and in assay [6] was “inactive” each time. The call in assay [2], in [5] and in assay [9] was inactive.

The values are drawn from PubChem BioAssay (Tox21).
